Data: PubChem BioAssay (Tox21)
Several values for one entry are separate records, joined by “and”; a condition that tells them apart may be missing. Identical values can stand only once. Records with an inconclusive call do not appear. A call without a number means that no potency is given here. Unmarked numbers belong to inactive results. Activity calls are given as the source filed them. Calls come from the whole dose curve; as a rule, active = well fitted curve in the direction sought with a large enough effect in the repeat runs; inconclusive = weak or mixed curves; inactive = no such curve, though single readings can be large; an effect the other way counts as inactive or inconclusive.

Legend:
[1] = target: Cytochrome P450 2D6 (Homo sapiens) (UniProt P10635); assay: Cytochrome P450 Family 2 Subfamily D Member 6 (CYP2D6) small molecule antagonists: luciferase reporter qHTS assay (AID 1671196); note: nearly all actives have a fitted effect of over 50% in size; for activity change, negative = inhibition: series mostly up to about 120 µM
Chain of Cytochrome P450 2D6 (Homo sapiens) (P10635 whole entry, looked up): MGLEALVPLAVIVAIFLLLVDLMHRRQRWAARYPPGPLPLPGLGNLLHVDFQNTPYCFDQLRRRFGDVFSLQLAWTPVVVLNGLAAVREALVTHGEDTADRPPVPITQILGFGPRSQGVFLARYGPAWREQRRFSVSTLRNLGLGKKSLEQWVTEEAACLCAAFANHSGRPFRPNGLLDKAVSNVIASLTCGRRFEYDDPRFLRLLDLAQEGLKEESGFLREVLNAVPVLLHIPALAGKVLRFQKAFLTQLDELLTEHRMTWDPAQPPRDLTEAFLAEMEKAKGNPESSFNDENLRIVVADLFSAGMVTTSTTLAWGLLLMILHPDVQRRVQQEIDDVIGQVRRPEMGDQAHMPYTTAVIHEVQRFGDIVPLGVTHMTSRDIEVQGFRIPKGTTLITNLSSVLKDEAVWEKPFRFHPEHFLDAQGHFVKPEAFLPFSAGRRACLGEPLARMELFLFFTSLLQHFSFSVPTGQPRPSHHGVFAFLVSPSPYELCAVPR
How it was run: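 Read-out is luminescence from luciferin formed by CYP2D6 turnover of a proluciferin substrate, recorded as relative luminescence units. Reactions ran 1 h at room temperature after NADPH regeneration solution was added.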

[2] = target: Cytochrome P450 2C19 (Homo sapiens) (UniProt P33261); assay: Cytochrome P450 Family 2 Subfamily C Member 19 (CYP2C19) small molecule antagonists: luciferase reporter qHTS assay (AID 1671197); note: nearly all actives have a fitted effect of over 65% in size; for activity change, negative = inhibition: series mostly up to about 120 µM
Chain of Cytochrome P450 2C19 (Homo sapiens) (P33261 whole entry, looked up): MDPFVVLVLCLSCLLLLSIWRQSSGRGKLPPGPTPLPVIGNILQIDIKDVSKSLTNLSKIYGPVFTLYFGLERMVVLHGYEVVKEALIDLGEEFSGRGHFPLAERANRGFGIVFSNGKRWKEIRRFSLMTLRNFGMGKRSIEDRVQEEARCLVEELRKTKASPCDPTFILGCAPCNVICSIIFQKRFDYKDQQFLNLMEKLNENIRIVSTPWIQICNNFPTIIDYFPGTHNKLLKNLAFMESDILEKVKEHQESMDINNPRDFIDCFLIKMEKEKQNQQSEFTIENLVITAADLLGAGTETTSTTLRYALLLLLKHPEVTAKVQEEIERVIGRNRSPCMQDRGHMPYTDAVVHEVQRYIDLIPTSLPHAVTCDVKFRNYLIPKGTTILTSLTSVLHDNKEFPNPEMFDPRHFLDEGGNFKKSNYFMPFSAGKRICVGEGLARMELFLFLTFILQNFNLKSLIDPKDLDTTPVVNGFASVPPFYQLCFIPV
How it was run: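 First, compounds are pinned into enzyme-substrate mix and held 10 min at room temperature. Second, NADPH regeneration solution is added and plates incubate 1 h at 37C. Third, detection reagent is added and luminescence read after 20 min.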

[3] = target: Cytochrome P450 2C9 (Homo sapiens) (UniProt P11712); assay: Cytochrome P450 Family 2 Subfamily C Member 9 (CYP2C9) small molecule antagonists: luciferase reporter qHTS assay (AID 1671198); note: nearly all actives have a fitted effect of over 50% in size; for activity change, negative = inhibition: series mostly up to about 120 µM
Chain of Cytochrome P450 2C9 (Homo sapiens) (P11712 whole entry, looked up): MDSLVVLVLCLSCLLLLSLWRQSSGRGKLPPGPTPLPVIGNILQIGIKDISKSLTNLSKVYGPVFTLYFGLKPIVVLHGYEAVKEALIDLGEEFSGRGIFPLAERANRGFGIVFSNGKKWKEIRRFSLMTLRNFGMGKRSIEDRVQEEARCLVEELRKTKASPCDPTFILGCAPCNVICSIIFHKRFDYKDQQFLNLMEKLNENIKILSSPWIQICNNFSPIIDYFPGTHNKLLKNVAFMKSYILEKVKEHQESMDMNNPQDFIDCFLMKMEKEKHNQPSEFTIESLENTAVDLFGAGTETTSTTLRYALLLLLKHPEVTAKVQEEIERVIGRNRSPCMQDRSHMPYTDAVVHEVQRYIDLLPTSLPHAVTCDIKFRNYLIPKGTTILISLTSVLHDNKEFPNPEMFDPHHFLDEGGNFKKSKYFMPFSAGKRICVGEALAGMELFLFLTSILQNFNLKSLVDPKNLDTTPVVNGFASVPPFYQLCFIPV
How it was run: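 CYP2C9 activity was measured with a P450-Glo proluciferin substrate. Enzyme–substrate mix was held with compound for 10 min at room temperature, then NADPH regeneration solution was added for 1 h at 37C. Luciferin product was read as luminescence.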

[4] = target: Cytochrome P450 1A2 (Homo sapiens) (UniProt P05177); assay: Cytochrome P450 Family 1 Subfamily A Member 2 (CYP1A2) small molecule antagonists: luciferase reporter qHTS assay (AID 1671199); note: nearly all actives have a fitted effect of over 50% in size; for activity change, negative = inhibition: series mostly up to about 120 µM
Chain of Cytochrome P450 1A2 (Homo sapiens) (P05177 whole entry, looked up): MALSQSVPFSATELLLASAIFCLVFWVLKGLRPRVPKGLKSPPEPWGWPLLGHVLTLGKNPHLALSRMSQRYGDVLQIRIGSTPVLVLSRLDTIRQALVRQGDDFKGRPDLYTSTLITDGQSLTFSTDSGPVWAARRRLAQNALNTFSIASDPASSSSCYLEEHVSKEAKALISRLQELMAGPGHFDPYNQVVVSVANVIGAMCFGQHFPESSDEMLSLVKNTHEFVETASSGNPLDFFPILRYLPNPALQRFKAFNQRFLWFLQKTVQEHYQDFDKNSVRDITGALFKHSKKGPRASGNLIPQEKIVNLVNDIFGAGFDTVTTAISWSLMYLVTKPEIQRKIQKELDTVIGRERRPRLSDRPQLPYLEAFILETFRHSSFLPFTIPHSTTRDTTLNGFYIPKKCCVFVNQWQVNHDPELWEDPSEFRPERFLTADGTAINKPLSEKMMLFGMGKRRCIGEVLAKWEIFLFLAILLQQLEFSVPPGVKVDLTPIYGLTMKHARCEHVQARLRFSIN
How it was run: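 P450-Glo CYP1A2, 1536-well qHTS: enzyme/proluciferin substrate + cpd (DMSO), 10 min RT; NADPH regen, 1 h RT; detection reagent, 20 min; luminescence, RLU.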

[5] = target: Voltage-gated inwardly rectifying potassium channel KCNH2 (Homo sapiens) (UniProt Q12809); assay: Human Ether-a-go-go-Related Gene (hERG) channel small molecule antagonists: fluorescence cell-based qHTS assay (AID 1671200); note: nearly all actives have a fitted effect of over 50% in size;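 for activity change, negative = inhibition: hERG-expressing U2OS cells given a thallium stimulus after FluxOR II dye loading; series mostly up to about 77 µM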
Chain of Voltage-gated inwardly rectifying potassium channel KCNH2 (Homo sapiens) (Q12809 whole entry, looked up): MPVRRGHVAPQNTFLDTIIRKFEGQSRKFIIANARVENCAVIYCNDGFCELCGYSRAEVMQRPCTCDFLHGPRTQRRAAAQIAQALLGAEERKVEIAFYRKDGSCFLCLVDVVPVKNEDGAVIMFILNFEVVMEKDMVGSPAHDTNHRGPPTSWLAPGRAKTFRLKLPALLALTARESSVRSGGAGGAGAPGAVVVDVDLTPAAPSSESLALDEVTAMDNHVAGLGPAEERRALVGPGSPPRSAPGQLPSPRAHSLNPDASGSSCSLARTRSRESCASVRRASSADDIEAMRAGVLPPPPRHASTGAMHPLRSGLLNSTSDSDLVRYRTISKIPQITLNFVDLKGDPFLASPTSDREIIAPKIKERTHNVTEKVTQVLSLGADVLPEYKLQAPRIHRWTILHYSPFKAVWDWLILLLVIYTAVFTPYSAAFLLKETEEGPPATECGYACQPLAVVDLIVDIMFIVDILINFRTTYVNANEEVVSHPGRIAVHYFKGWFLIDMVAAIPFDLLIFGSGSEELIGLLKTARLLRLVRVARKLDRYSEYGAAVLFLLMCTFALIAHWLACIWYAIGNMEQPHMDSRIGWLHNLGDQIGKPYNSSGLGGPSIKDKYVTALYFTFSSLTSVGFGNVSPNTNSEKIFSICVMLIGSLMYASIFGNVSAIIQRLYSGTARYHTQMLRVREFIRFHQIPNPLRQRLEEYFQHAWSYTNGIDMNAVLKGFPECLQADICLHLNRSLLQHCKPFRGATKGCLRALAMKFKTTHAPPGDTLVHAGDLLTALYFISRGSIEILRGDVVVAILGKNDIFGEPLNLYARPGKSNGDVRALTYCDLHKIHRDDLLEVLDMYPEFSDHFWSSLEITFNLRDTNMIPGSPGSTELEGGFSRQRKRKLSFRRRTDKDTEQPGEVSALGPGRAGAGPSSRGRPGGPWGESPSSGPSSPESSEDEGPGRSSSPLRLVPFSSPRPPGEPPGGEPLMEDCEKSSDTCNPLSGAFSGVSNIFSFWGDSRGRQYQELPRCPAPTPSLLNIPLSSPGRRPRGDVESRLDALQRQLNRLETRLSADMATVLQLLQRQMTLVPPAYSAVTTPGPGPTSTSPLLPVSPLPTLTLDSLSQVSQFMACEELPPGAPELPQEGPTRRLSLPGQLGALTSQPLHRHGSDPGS
How it was run: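 Measured: Tl+ flux via fluorescence (480/540 nm) in hERG-expressing U2OS cells after 1 h dye loading at room temperature.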

[6] = target: Cytochrome P450 3A4 (Homo sapiens) (UniProt P08684); assay: Cytochrome P450 Family 3 Subfamily A Member 4 (CYP3A4) small molecule antagonists: luciferase reporter qHTS assay (AID 1671201); note: nearly all actives have a fitted effect of over 50% in size; for activity change, negative = inhibition: series mostly up to about 120 µM
Chain of Cytochrome P450 3A4 (Homo sapiens) (P08684 whole entry, looked up): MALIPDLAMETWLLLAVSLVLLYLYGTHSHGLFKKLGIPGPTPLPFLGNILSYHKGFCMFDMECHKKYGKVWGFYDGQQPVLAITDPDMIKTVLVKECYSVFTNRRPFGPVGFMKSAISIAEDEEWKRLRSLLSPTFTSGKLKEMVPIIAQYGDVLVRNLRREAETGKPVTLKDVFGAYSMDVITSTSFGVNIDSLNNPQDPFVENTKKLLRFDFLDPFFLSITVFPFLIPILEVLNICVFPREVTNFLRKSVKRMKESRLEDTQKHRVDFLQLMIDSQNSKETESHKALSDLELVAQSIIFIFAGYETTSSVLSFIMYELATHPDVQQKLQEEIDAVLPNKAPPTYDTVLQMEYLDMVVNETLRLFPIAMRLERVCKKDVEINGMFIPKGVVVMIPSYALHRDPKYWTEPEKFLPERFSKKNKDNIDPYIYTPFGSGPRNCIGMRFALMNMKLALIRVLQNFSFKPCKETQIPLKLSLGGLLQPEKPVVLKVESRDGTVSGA
How it was run: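 Setup: enzyme-substrate mix, compound pin transfer, 10 min RT. Reaction: NADPH regeneration solution, 1 h RT. Readout: detection reagent stops turnover, luminescence measured after 20 min, expressed in relative luminescence units.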
Potency is the fitted concentration of half-maximal effect.

Row | Structure (SMILES) | Potency [1] | Potency [2] | Potency [3] | Potency [4] | Potency [5] | Potency [6] | activity change, negative = inhibition [1] | activity change, negative = inhibition [5]
1 | C=C1CCC2CC1C2(C)C (configuration not stated) | inactive | inactive | inactive | inactive | inactive | inactive |  | 
2 | CC(CN(C)C)C(C)(O)Cc1ccc(Cl)cc1 (configuration not stated) | 6.17 µM (active) | inactive | inactive | inactive |  | inactive |  | 
3 | CC(C)=CCC/C(C)=C/CC/C(C)=C/CCC(=O)OC/C=C(\C)CCC=C(C)C | inactive | inactive | inactive | inactive | inactive | inactive |  | 
4 | CN(C)CCC=C1c2ccccc2C=Cc2ccccc21 | 6.17 µM (active) | inactive | inactive | inactive |  | inactive |  | 
5 | CCC(=O)OC | inactive | inactive | inactive | inactive | inactive | inactive |  | 
6 | O=C(O)c1ccc(OCCCOc2ccc(C(=O)O)cc2)cc1 | 8.71 µM (active) | inactive | inactive | inactive | inactive | inactive |  | 
7 | C/C=C/C=C/C=O | inactive | inactive | inactive | inactive | inactive | inactive |  | 
8 | O=C(OCC(O)CO)c1ccccc1Nc1ccnc2cc(Cl)ccc12 (configuration not stated) | 13.8 µM (active) | 8.71 µM (active) | 15.5 µM (active) |  | inactive |  |  | 
9 | CC(=O)c1cc2ccccc2s1 | inactive | inactive | inactive | 6.92 µM (active) | inactive | inactive |  | 
10 | O=[N+]([O-])c1ccc(Nc2ccc(Nc3ccccc3)c(S(=O)(=O)O)c2)c([N+](=O)[O-])c1 | inactive | inactive | 35.6 µM (active) | inactive | inactive | inactive |  | 
11 | CC1CC(C)C(=O)C1=O (configuration not stated) | inactive | inactive | inactive | inactive | inactive | inactive |  | 
12 | C1COC1 | inactive | inactive | inactive | inactive | inactive | inactive |  | 
13 | O=C=Nc1ccc(Cl)c(Cl)c1 | inactive | inactive | 39.3 µM (active) | 35 µM (active) | inactive | 31.2 µM (active) |  | 
14 | C=C1C[C@@]23CC[C@H]4[C@@](C)(CCC[C@@]4(C)C(=O)O[C@@H]4O[C@H](CO)[C@@H](O)[C@H](O)[C@H]4O)[C@@H]2CC[C@]1(O[C@@H]1O[C@H](CO)[C@@H](O)[C@H](O[C@@H]2O[C@H](CO)[C@@H](O)[C@H](O)[C@H]2O)[C@H]1O[C@@H]1O[C@H](CO)[C@@H](O)[C@H](O)[C@H]1O)C3 | inactive | inactive | inactive |  | inactive |  |  | 
15 | CCOC(=O)c1ccc(OCCN2C[C@H](O)[C@@H](O)[C@H](O)[C@H]2CO)cc1 | inactive | inactive | inactive |  | inactive |  |  | 
16 | CC[N+](CC)(CCNC(=O)C(=O)NCC[N+](CC)(CC)Cc1ccccc1Cl)Cc1ccccc1Cl | 15.5 µM (active) | inactive | inactive |  | inactive |  |  | 
17 | C[C@@H]1CC(=O)NN=C1c1ccc(NN=C(C#N)C#N)cc1 | inactive | 17.4 µM (active) | 1.38 µM (active) and 1.23 µM (active) | inactive |  | inactive |  | 
18 | O=C1c2ccccc2C(=O)N1CCc1noc(-c2ccc(CN3CCCCCC3)s2)n1 | 8.19 µM (active) | 8.19 µM (active) | 20.6 µM (active) |  | 20.1 µM (active) |  |  | 
19 | COc1ncnc(NS(=O)(=O)c2ccc(N)cc2)c1OC | inactive | inactive | inactive | inactive | inactive | inactive |  | 
20 | Cc1cc(C)cc(N)c1 | 5.09 µM (active) | 7.19 µM (active) | 11.4 µM (active) | 36 µM (active) | inactive | 3.21 µM (active) |  | 
21 | C=C1c2cccc(O)c2C(O)=C2C(=O)[C@]3(O)C(O)=C(C(N)=O)C(=O)[C@@H](N(C)C)[C@@H]3[C@@H](O)[C@H]12 | inactive | inactive |  |  | inactive | inactive |  | 
22 | O=C1c2ccccc2C(=O)C1(O)O | 35.8 µM (active) | 71.4 µM (active) |  |  | inactive | inactive |  | 
23 | C[C@H]1c2cccc(O)c2C(O)=C2C(=O)[C@]3(O)C(O)=C(C(N)=O)C(=O)[C@@H](N(C)C)[C@@H]3[C@@H](O)[C@@H]21 | inactive | inactive |  | inactive | inactive | inactive |  | 
24 | O=C1C(=O)c2ccccc2C(O)=C1C1CCC(c2ccc(Cl)cc2)CC1 (configuration not stated) | inactive | inactive |  | inactive | inactive |  |  | 
25 | O=C1c2ccccc2C(=O)C1c1nc2ccccc2c(Br)c1O | inactive | inactive |  | 10 µM (active) | inactive |  |  | 
26 | CCCCCCCCOc1ccc(C(=O)O)cc1 | inactive | 49.7 µM (active) |  | inactive | inactive | inactive |  | 
27 | Cc1cc(=O)c2c(O)c3c(O)cc(=O)c4c3c3c(cc(O)c1c23)C(C)(C)C=4O |  | inactive |  | inactive |  |  | -16.7% [at 23.6 µM] | -4.56% [at 15.8 µM]
